# Data: the supplement of paper PMC3334620
# Over roughly 33,000 sequences, “E-score (-0.5 to 0.5)” has its median near -0.041; the highest 2% begin near 0.37. Only a selection was taken, and the highest values are over-represented in it overall.
# Biological target: T1, Ecm22 (UniProt Q05958)
# T1 sequence: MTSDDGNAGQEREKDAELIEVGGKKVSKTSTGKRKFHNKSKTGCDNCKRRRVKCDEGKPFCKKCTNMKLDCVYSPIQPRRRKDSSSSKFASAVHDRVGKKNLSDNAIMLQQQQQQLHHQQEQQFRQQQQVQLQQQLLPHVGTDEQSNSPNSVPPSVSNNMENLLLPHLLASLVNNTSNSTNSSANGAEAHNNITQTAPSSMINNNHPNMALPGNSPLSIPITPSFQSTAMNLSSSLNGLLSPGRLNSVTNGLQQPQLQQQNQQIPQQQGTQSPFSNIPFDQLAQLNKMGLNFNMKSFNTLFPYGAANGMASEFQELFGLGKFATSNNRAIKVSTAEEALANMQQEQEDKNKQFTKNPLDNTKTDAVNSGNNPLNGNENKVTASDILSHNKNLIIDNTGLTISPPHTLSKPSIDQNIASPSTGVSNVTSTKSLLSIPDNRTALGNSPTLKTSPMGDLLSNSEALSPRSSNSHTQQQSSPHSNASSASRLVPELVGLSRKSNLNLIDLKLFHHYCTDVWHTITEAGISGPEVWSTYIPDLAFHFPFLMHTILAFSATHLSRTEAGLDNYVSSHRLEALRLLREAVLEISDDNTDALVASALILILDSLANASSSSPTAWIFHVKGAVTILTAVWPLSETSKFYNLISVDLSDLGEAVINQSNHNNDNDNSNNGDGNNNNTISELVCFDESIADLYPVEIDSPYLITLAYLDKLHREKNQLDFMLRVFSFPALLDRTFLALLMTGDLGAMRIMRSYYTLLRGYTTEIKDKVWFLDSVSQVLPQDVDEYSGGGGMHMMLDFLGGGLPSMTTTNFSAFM
# Assay: PBM E-score (8-mer binding enrichment) (E-score (-0.5 to 0.5)); higher = stronger / more preferred TF binding
# Conditions: protein concentration: 200 nM; construct: GST-full length
# Method in brief: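 Each ungapped eight-base word and its reverse complement, pooled, received an E-score from the Universal PBM Analysis Suite. Underlying scans, normalised with masliner, recorded fluorescent anti-GST bound to GST-tagged yeast transcription factors. These were applied at about 100-200 nM to universal all-10-mer Agilent arrays double-stranded by primer extension.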
row,Sequence,PBM E-score
1,CGCGCAAA,0.188
2,CGGGTACA,0.157
3,GAACGATA,0.416
4,AGCGGGTA,0.107
5,AATGGGCA,-0.0348
6,CACGTTAC,-0.046
7,ATAACGGC,0.146
8,CACGACGC,0.119
9,AATCGTAT,0.427
10,GGCTACAA,0.042
11,CTTACGCA,0.0308
12,AATGTGCT,0.00418
13,GCATCCGC,-0.18
14,CGTCGTGA,0.117
15,CCCGTTGC,0.111
16,AGGAGGCA,-0.294
17,CGTCGTCC,-0.054
18,CACTCTCG,0.174
19,AGGTACGC,0.217
20,CCGGTACA,0.0868
21,GACGATCA,-0.0466
22,ATACGTGA,0.171
23,ACGATCAG,0.224
24,AAACGGTG,0.376
25,GCGACCGA,0.218
26,CTCGCATC,0.304

row,Sequence,PBM E-score
1,ACTGGCCA,-0.206
2,CGGTAAAA,0.228
3,ACGAGTAC,0.421
4,AGTACAAC,0.0262
5,AGTTTAAA,0.0639
6,AGTCCGAA,0.0505
7,ATTAAACG,0.449
8,GGTTTAGA,-0.179
9,AACGTACG,0.378
10,AACGACCA,0.424
11,CTTCGTGC,0.0216
12,AAAGATTG,-0.286
13,AATCTCGA,0.0888
14,GCATTTAC,-0.0379
15,AGAGGCCA,-0.203
16,AACGAGTG,0.421
17,CCCCGTAC,0.377
18,AGCTAACA,-0.248
19,ACGAGACT,0.348
20,AGGCCGAC,-0.106
21,CACATACG,0.335
22,GCGTGGGA,0.0285
23,CGCGTATC,0.232
24,ATATACAA,0.0401
25,CATAAACC,-0.0464
26,CCGAACGA,0.357

row,Sequence,PBM E-score
1,CTCGTAGC,0.449
2,TAACGTGA,-0.142
3,AGAACGGA,0.0615
4,CGCACGAA,0.175
5,ACGAGTCA,0.219
6,AAGGAACG,0.458
7,ACGAGAAG,0.313
8,CTCGCTTA,0.41
9,GTCGTAAA,0.473
10,AATGAGTC,-0.0397
11,AGGAGTTG,0.0179
12,CGCGGATA,0.188
13,CATACGAA,0.451
14,AACGACGA,0.444
15,CTCGTAAG,0.44
16,GGCGGCGA,-0.157
17,CGTACACG,0.382
18,AAATACGA,0.451
19,AATAGTTG,-0.116
20,TGGGACCA,-0.27
21,GGCAACTA,-0.282
22,ACCGAGAT,0.178
23,GGACGAGA,0.0358
24,AAAACTCG,0.182
25,CCAAGGGA,-0.0775
26,CATACCAG,-0.0569

row,Sequence,PBM E-score
1,CCCGTACG,0.402
2,ATCTTTTC,-0.0858
3,ACAACGAC,0.295
4,CACGACCC,-0.0107
5,ACAAGCCG,-0.0164
6,AGAACAAA,0.0892
7,ATTTACGA,0.453
8,CCTACGAA,0.192
9,TTCGACAA,0.0503
10,ATATAGGC,-0.00233
11,GGTACTAA,0.0853
12,GTAAACGA,0.485
13,TGCAGCCA,-0.171
14,ACCGGATC,-0.0309
15,CTAGAACA,-0.0457
16,AATGGGGG,-0.268
17,AGCCGTAC,0.369
18,AGTTTACC,-0.0268
19,AGTGCGTA,0.14
20,CTACAGTC,-0.0606
21,ATATACGG,0.441
22,ATCCCACA,-0.176
23,CGATCGAA,0.164
24,CTACCCAG,-0.0541
25,CCGTATGA,0.396
26,ACGACCAG,0.319

row,Sequence,PBM E-score
1,TAATCGAA,0.134
2,CATCGTCC,0.0413
3,GACCTGAC,-0.172
4,ATATACCA,0.0649
5,ATGTCGTA,0.446
6,CGGCACGA,0.176
7,CACCACAG,-0.132
8,ATTCGTGC,-0.00078
9,AACTCGTA,0.47
10,CACTCGTA,0.458
11,ACGAGAGT,0.328
12,AGAAACGA,0.424
13,CGGGACAC,-0.0319
14,CAGGGTGA,-0.192
15,CTCCACAG,-0.248
16,GCGGTTAA,-0.0219
17,AGCGCACG,0.097
18,CGCCCGAA,0.0388
19,GTTCGTCA,0.0919
20,TAAACGGA,0.433
21,GTTTTCCA,0.061
22,ACGAGGAA,0.375
23,AATACGGG,0.229
24,AGGGCTAC,-0.117
25,TGGACCAA,-0.206
26,ATTTACGC,0.0401

row,Sequence,PBM E-score
1,CTCGTTCA,0.47
2,AATGTCCG,0.127
3,AGGCCGTA,0.384
4,GGAGCACA,-0.107
5,ACAGTAAT,-0.0196
6,ATCGCTTA,0.327
7,AGTACTTA,0.0475
8,AGTATGGA,-0.115
9,CGAACGCA,0.242
10,CACGACTC,0.0577
11,TCACTCGA,0.163
12,CGTCGTGC,0.177
13,CCACAAGA,-0.185
14,AAATCCTG,0.015
15,CATCGTAG,0.261
16,ACTAAACA,-0.273
17,CGATAAAC,0.259
18,CGCAAGCG,0.142
19,AGTTTAAC,0.09
20,AGGAACAG,-0.257
21,CATACGAC,0.451
22,AAACGCTG,0.0348
23,AAGCTTGT,0.0175
24,ACATTCGT,0.37
25,CGCGTACA,0.269
26,TAAACAAA,0.114

row,Sequence,PBM E-score
1,GACTCGAC,0.0219
2,CCGACGTA,0.208
3,CGTCGTAA,0.446
4,CGCTCGGA,0.252
5,TAGTGGCA,-0.179
6,CGATTCGC,0.221
7,TATCGTAA,0.363
8,AATAACAA,-0.0956
9,CCCAGGTC,-0.218
10,ACTGGATG,-0.18
11,CGCCAGAC,0.00345
12,CACGAAGC,0.0604
13,AGCTGTAT,-0.124
14,ATGTACGC,0.112
15,GACGTAAA,0.154
16,AAACCTTA,0.0879
17,GCGTACAA,0.243
18,CTACTCTA,-0.204
19,ATACGGAC,0.362
20,ACGACAAT,0.368
